Measured values reported in PubChem BioAssay AID651813 (National Center for Advancing Translational Sciences (NCATS), 2012).
Among all 2,100 compounds or so, about 1,100 (52%) were called active. Not shown: some 27% with an inconclusive outcome. Calls follow the shape of the dose curve; as a rule, active = well fitted inhibition curve with a large enough effect; inconclusive = small, poorly fitted or top-dose-only effect; inactive = no such curve, though single readings can be large or run the other way. The set was probably picked from earlier hits. The list shows a part of the results.

target: DNA dC->dU-editing enzyme APOBEC-3G (Homo sapiens) (UniProt Q9HC16); assay: qHTS for inhibitors of Vif-A3G interactions: Cherry picks counterscreen; details: HeLa A3G-eYFP + Vif (tagged APOBEC3G with the HIV-1 protein that degrades it), eYFP fluorescence, 24 h;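 also: hits raise yellow fluorescence by blocking Vif-driven A3G-eYFP degradation; nearly all actives have a fitted effect of over 70% in size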;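 as to max response: max response given as percent of control signal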
Sequence (Q9HC16 whole entry, looked up): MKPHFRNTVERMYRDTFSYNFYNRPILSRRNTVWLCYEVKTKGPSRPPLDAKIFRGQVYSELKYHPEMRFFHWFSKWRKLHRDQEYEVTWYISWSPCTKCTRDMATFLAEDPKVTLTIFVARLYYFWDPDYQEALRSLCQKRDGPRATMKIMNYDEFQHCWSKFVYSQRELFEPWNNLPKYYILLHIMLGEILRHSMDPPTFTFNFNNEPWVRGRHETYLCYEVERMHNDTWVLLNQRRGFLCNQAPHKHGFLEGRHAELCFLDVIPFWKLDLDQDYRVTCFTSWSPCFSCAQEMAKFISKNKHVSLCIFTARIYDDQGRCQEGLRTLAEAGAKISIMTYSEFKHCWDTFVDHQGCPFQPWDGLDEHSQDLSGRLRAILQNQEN
Description: The recent discovery and characterization of host restriction factors, which provide a potent defense to invading retroviruses, has provided new targets for antiviral drug development. APOBEC3G (A3G) and APOBEC3F (A3F) are potent cytidine deaminases that block HIV-1 replication; HIV-1 expresses the Vif protein, which counteracts A3G and A3F by binding to them and inducing their proteasomal degradation. The Vif-A3G and Vif-A3F interactions provide two potential targets for development of small molecules which can interfere with the ability of Vif to degrade A3G or A3F. […] To identify inhibitors that can interfere with Vif mediated degradation of A3G and A3F, we have developed Hela cell lines that stably express A3G or A3F tagged with eYFP at the C-terminal end (A3G-eYFP or A3F-eYFP, respectively) and Vif. In the absence of an inhibitor, Vif induces degradation of A3G-eYFP and A3F-eYFP, and the cells are not fluorescent. In the presence of an inhibitor, it is expected that Vif will be unable to degrade A3G-eYFP and/or A3F-eYFP, resulting in an increase in yellow fluorescence. In this counterscreen assay, Vif A3G was screened against the cherry picks ordered from the MLSMR. NIH Chemical Genomics Center [NCGC] NIH Molecular Libraries Probe Centers Network [MLPCN] MLPCN Grant: MH093245 Assay Submitter (PI): Vinay Pathak, National Cancer Institute
A3G-Vif cells were harvested from T225 flask and resuspended in phenol free OPTI-MEM medium with 5% FBS. Then 5 uL of 140,000 cells/mL resuspended cells was dispensed into each well of low base Aurora COC 1,536-well plates (black walled, clear bottom) using a Multidrop Combi dispenser. After overnight culture at 37 deg C with 5% CO2, a total of 23 nL of compounds at 5 selected concentrations from the NPC or positive control (2 mM stock of MG132) in DMSO was transferred to each well of the assay plate using a pintool (Kalypsys, San Diego, CA), and the plates were further incubated at 37 deg C with 5% CO2 for 24 hours. After that, the plates were measured on Acumen Explorer (TTP Lab Tech). The fluorescence was detected by 488 nm/Ex and […].
Potency is read from the fitted curve at half-maximal effect.

Compound | Potency | max response
COC(=O)c1ccc(Cl)cc1NC(=O)N1CC=C(c2c[nH]c3ccccc23)CC1 | 23.1 µM (active) | –
CCC[N+](C)(C)c1ccc(/C=C/c2ccncc2)cc1 | 16.4 µM (active) | –
COc1cccc(/C=N/NC(=O)c2[nH]nc3c2CCc2ccccc2-3)c1 | 5.59 µM (active) | –
Cc1ccnc(NC(=O)Nc2ccc3c(c2)N(C)C(=O)CS3)c1 | 2.59 µM (active) | –
COc1ccc(C2=CC(c3ccc(N(C)C)cc3)n3nnnc3N2)cc1 (stereo not given) | 23.1 µM (active) | –
CCN(CC)c1ccc(/C=C/c2cc(-c3ccccc3)c3ccccc3n2)cc1 | 1.98 µM (active) | –
Cn1cccc1/C=C1\SC(=Nc2cccc(O)c2)NC1=O | 11.2 µM (active) | –
Cc1ccc(CNC(=O)Cc2ccc(-n3cccc3)cc2)cc1 | 1.98 µM (active) | –
O=C1c2ccccc2C(=O)c2cc(N3CCCCC3)ccc21 | 6.27 µM (active) | –
CC(=O)Nc1ccc(-c2ccnc3c2CC(C(=O)NCc2cccc(Cl)c2)O3)cc1 (stereo not given) | 3.14 µM (active) | –
COc1cc(/C=C2\COC/C(=C\c3ccc(O)c(OC)c3)C2=O)ccc1O | 8.86 µM (active) | –
COc1ccc(NC(=O)c2cc(-c3ccccc3OC)on2)cc1 | 3.14 µM (active) | –
Cc1nnc(NC(=O)c2sc3nc(-c4cccs4)cc(C(F)(F)F)c3c2N)s1 | 2.59 µM (active) | –
Cc1cc2nc3s/c(=C/c4ccc(-c5ccccc5C(=O)O)o4)c(=O)n3c2cc1C | 23.1 µM (active) | –
C/C(CCC(C)C)=N\NC(=S)NCc1ccccc1 | – | -18.4% (inactive)
O=C(NCc1cccnc1)c1cccc(NS(=O)(=O)c2ccc(Br)cc2)c1 | 4.44 µM (active) | –
CCOC(=O)c1c(C)sc(-c2c(-c3ccccc3)[nH]c3[nH]c(=O)[nH]c(=O)c23)c1O | 18.4 µM (active) | –
O=C(Cc1nc2ccccc2[nH]c1=O)c1ccc(Cl)cc1 | 1.03 µM (active) | –
CC(=O)Nc1ccc(C2=CC(=O)C[C@H](c3ccc(Cl)cc3)C2)cc1 | 18.4 µM (active) | –
C=C1C(=O)O[C@@H]2[C@H]1[C@@H](OC(=O)/C(C)=C/C)C/C(C)=C\C(=O)/C=C(\C)[C@@H]2O | 15.8 µM (active) | –
O=C(N/N=C/c1ccc2c(c1)OCO2)c1cc(-c2ccncc2)nc2ccccc12 | 5.59 µM (active) | –
COc1ccc(C2CC(c3ccncc3)=NN2c2ccc(S(N)(=O)=O)cc2)cc1 (stereo not given) | 5.17 µM (active) | –
CSc1nsc(/C=C/Nc2ccc(F)cc2)c1C#N | 16.4 µM (active) | –

Compound | Potency | max response
Cc1cc(NC(=O)NC(=O)c2ccccc2NC(=O)C(C)N)ccc1Oc1ncc(Br)cn1 (stereo not given) | 0.444 µM (active) | –
COc1cc2c3nnc(-c4ccc(F)cc4)c-3cn(Cc3ccc(C)cc3)c2cc1OC | 9.94 µM (active) | –
COc1cc(C(=O)NCC(=O)N2CCN(S(=O)(=O)c3cc(C)ccc3C)CC2)cc(OC)c1OC | 9.94 µM (active) | –
CC(=O)Nc1ccc(-c2ccnc3c2CC(C(=O)Nc2cccc(N(C)C)c2)O3)cc1 (stereo not given) | 9.94 µM (active) | –
CCN(CC)c1ccc2cc(-c3nnc(-c4ccccc4)o3)c(=O)oc2c1 | – | 49.6% (inactive)
CNC(=S)N/N=C(\C)c1ccc(Cl)s1 | – | 0.869% (inactive)
N#Cc1ccc(-c2ccco2)nc1SCc1ccccc1 | – | -26% (inactive)
O=C(CSc1ccccc1)Nc1nc2ccccc2[nH]1 | 9.94 µM (active) | –
CC(C)c1ccc(C(=O)NCCCNC(=O)c2cnccn2)cc1 | – | 10.5% (inactive)
COc1ccccc1C=CC(=O)C=Cc1ccccc1OC | 6.27 µM (active) | –
Cc1cccc2cc3c(N)c(C(=O)N4CCOCC4)sc3nc12 | 8.2 µM (active) | –
COC(=O)Cn1c(C)c(/C=C/c2cc[n+](C)cc2)c2ccccc21 | 9.2 µM (active) | –
CCCCn1c(NC(=O)c2ccco2)c(S(=O)(=O)c2ccc(C)cc2)c2nc3ccccc3nc21 | 20.6 µM (active) | –
Cc1nc(-c2ccc(Cl)cc2)sc1C(=O)NN | 15.8 µM (active) | –
O=C(Nc1nc2ccccc2s1)c1ccc([N+](=O)[O-])o1 | – | -24.2% (inactive)
Cc1ccc(NC(=O)c2ccc(NCc3ccco3)c([N+](=O)[O-])c2)cc1Cl | 14.6 µM (active) | –
O=[N+]([O-])c1ccc(/C=C/C2=NN(c3ccccc3)C(c3ccco3)C2)o1 (stereo not given) | 2.31 µM (active) | –
CNCC(O)Cn1c2c(c3ccccc31)CCCC2 (stereo not given) | – | 20.6% (inactive)
CN1C2=CC=CC=CC2=[N+](C)C12C([N+](=O)[O-])=CC(=[N+]([O-])[O-])C=C2[N+](=O)[O-] (stereo not given) | – | -21% (inactive)
CCOC(=O)/C(C#N)=C\C=C1C=CN(C)C=C1 | 2.31 µM (active) | –
O=C(CN1C(=O)CSc2ncccc21)Nc1cccc(Cl)c1 | 23.1 µM (active) | –
Cc1ccc(N/C(N)=N/c2nc(CSc3nnc(C)s3)cc(=O)[nH]2)c(C)c1 | 2.8 µM (active) | –
